Records with an inconclusive call do not appear. Active and inactive are the calls of the source. Calls follow the shape of the full dose curve.
Experiments:
[1] = target: Acetylcholinesterase (Homo sapiens) (UniProt P22303); experiment: Acetylcholinesterase (AChE) small molecule antagonists: colormetric cell-based qHTS assay (AID 1347395); also: nearly all actives have a fitted effect of over 30% in size
Summary of the method: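 Cells (SH-SY5Y, 2,000 per well) are seeded and left overnight at 37 C. Compound is added for 30 min, then DTNB and acetylthiocholine for a further 90 min at 37 C before absorbance-based thiocholine detection.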

[2] = target: Acetylcholinesterase (Homo sapiens) (UniProt P22303); experiment: Acetylcholinesterase (AChE) small molecule antagonists: enzyme-based qHTS assay (AID 1347397); conditions: Potency: AChE enzyme activity inhibition; outcome: AChE enzyme activity inhibition; also: nearly all actives have a fitted effect of over 55% in size
Summary of the method: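 Colorimetric DTNB readout of acetylthiocholine hydrolysis, 10 min at room temperature, after 30 min room-temperature exposure of 50 mU/mL recombinant human enzyme to compound; DMSO vehicle control.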

[3] = target: Acetylcholinesterase (Homo sapiens) (UniProt P22303); experiment: Acetylcholinesterase (AChE) small molecule antagonists: fluorescence cell-based qHTS assay (AID 1347398); conditions: Potency: AChE activity; outcome: AChE activity; also: nearly all actives have a fitted effect of over 50% in size
Summary of the method: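 Cellular AChE activity read as thiocholine from acetylthiocholine hydrolysis, detected by Thiolite Green fluorescence at 490/520 nm after 40 min at room temperature. Compounds were pre-incubated 30 min at 37 C on adherent SH-SY5Y cells.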

[4] = target: Acetylcholinesterase (Homo sapiens) (UniProt P22303); experiment: Acetylcholinesterase (AChE) small molecule antagonists: enzyme-based qHTS assay with human liver microsomes (AID 1347399); conditions: Potency: qHTS inhibition; outcome: qHTS inhibition; also: nearly all actives have a fitted effect of over 60% in size
Summary of the method: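 Recombinant human AChE (50 mU/mL in the enzyme mix) and human liver microsomes (0.25 mg/mL final) were preincubated with compound and NADPH (0.25 mg/mL final) for 30 min at 37 C. Acetylthiocholine/DTNB was then added; thiocholine was read colorimetrically after 10 min at room temperature.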

Measured: Potency

Sequence of Acetylcholinesterase (Homo sapiens) (P22303 whole entry, looked up): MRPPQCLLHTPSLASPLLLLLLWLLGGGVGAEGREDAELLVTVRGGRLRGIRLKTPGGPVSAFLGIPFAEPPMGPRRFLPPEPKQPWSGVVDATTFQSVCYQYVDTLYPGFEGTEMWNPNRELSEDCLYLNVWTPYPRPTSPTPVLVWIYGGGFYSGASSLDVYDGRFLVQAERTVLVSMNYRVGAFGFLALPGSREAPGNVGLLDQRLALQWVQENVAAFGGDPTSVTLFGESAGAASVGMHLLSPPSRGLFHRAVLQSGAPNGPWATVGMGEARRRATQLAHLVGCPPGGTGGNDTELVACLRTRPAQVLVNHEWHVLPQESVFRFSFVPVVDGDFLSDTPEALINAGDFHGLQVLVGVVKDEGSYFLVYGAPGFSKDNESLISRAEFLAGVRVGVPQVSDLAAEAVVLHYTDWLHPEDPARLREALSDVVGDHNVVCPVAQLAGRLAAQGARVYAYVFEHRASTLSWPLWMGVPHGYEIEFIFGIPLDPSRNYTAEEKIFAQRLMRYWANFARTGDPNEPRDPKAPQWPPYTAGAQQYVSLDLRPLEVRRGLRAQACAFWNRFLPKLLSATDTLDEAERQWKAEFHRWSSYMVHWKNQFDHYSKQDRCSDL

N[C@@H](CCC(=O)O)C(=O)O
inactive: [1] | [2] | [3] | [4]

CC(C)(C#N)c1cc(Cn2cncn2)cc(C(C)(C)C#N)c1
inactive: [1] | [2] | [3] | [4]

CC(C)CC(=O)CC(C)CC(C)C (stereo not given)
inactive: [1] | [2] | [3] | [4]

O=c1ccc2ccccc2o1
inactive: [1] | [2] | [3] | [4]

CCCCC/C=C/C=C/C=O
inactive: [1] | [2] | [3] | [4]

CNC1(C)C2CCC(C2)C1(C)C (stereo not given)
inactive: [1] | [2] | [3] | [4]

Oc1ccccc1C=NCc1ccccc1
inactive: [1] | [2] | [3] | [4]

CCCCNc1ccccc1
inactive: [1] | [2] | [3] | [4]

CC(=O)OC1CC(C)OC(C)O1 (stereo not given)
inactive: [1] | [2] | [3] | [4]

Nc1nc2ncc(CNc3ccc(C(=O)N[C@@H](CCC(=O)O)C(=O)O)cc3)nc2c(=O)[nH]1
inactive: [1] | [2] | [3] | [4]

OC[C@@H](O)[C@@H](O)[C@H](O)[C@@H](O)CO
inactive: [1] | [2] | [3] | [4]

OCCCCl
inactive: [1] | [2] | [3] | [4]

CCCCCCC(C)(C)S
inactive: [1] | [2] | [3] | [4]

CN1CCC[C@H]1c1cccnc1
inactive: [1] | [2] | [3] | [4]

O=C(O)C1=NN(c2ccc(S(=O)(=O)O)cc2)C(=O)C1
inactive: [1] | [2] | [3] | [4]

CC(C)CC=O
inactive: [1] | [2] | [3] | [4]

Nc1ccc(S(=O)(=O)O)cc1
inactive: [1] | [2] | [3] | [4]

COC(=O)C(C)O (stereo not given)
inactive: [1] | [2] | [3] | [4]

COC(=O)c1ccc(C)cc1C1=NC(C)(C(C)C)C(=O)N1 (stereo not given)
inactive: [1] | [2] | [3] | [4]

NC(=O)c1ccccc1Cl
inactive: [1] | [2] | [3] | [4]

CC(=O)Nc1ccc(/C=N/NC(N)=S)cc1
inactive: [1] | [2] | [3] | [4]

[Cl][Dy]([Cl])[Cl]
inactive: [1] | [2] | [3] | [4]

CC1=C(O)C(=O)CO1
inactive: [1] | [2] | [3] | [4]

CCOC(=O)C1=NOC(c2ccccc2)(c2ccccc2)C1
inactive: [1] | [2] | [3] | [4]

CN(C)c1ccc(C2(c3ccc(N(C)C)cc3)OC(=O)c3cc(N(C)C)ccc32)cc1
inactive: [1] | [2] | [3] | [4]

COc1cc(/C=C/C(=O)CC(=O)/C=C/c2ccc(O)c(OC)c2)ccc1O
inactive: [1] | [2] | [3] | [4]

O=[N+]([O-])c1nccn1CO[C@@H](CO)[C@H](O)CO
inactive: [1] | [2] | [3] | [4]

C/C(=N\O)[C@@H](C)NCC(C)(C)CN[C@H](C)/C(C)=N/O
inactive: [1] | [2] | [3] | [4]

CN(C)[C@@H]1C(=O)C(C(N)=O)=C(O)[C@@]2(O)C(=O)C3=C(O)c4c(O)cccc4C[C@H]3C[C@@H]12
inactive: [1] | [2] | [3] | [4]

CCCCCCCC(=O)OCC(COC(=O)CCCCCCC)OC(=O)CCCCCCC
inactive: [1] | [2] | [3] | [4]

N#Cc1ccccc1O
inactive: [1] | [2] | [3] | [4]

C#CCN[C@@H]1CCc2ccccc21
inactive: [1] | [2] | [3] | [4]

Cc1cccc(N(C)C(=S)Oc2ccc3c(c2)C2CCC3C2)c1 (stereo not given)
inactive: [1] | [2] | [3] | [4]

CCCCCC(N)=O
inactive: [1] | [2] | [3] | [4]

CC(=O)[C@H]1CC[C@H]2[C@@H]3C[C@H](C)C4=CC(=O)CC[C@]4(C)[C@H]3[C@@H](O)C[C@]12C
inactive: [1] | [2] | [3] | [4]

CCCCCOC(=O)Nc1nc(=O)n([C@@H]2O[C@H](C)[C@@H](O)[C@H]2O)cc1F
inactive: [1] | [2] | [3] | [4]

CCOC(=O)[C@H](CCc1ccccc1)N[C@@H](C)C(=O)N1Cc2ccccc2C[C@H]1C(=O)O
inactive: [1] | [2] | [3] | [4]

NCc1cccc(CN)c1
inactive: [1] | [2] | [3] | [4]

Cc1ccc(C)c(C)c1
inactive: [1] | [2] | [3] | [4]

O=[N+]([O-])c1c(Cl)cc(Cl)cc1Cl
inactive: [1] | [2] | [3] | [4]

Nc1ccccc1N
inactive: [1] | [2] | [3] | [4]

CC(=O)c1cc2ccccc2s1
inactive: [1] | [2] | [3] | [4]

Cc1ncc([N+](=O)[O-])n1CCO
inactive: [1] | [2] | [3] | [4]

C=CC(=O)OCCC#N
inactive: [1] | [2] | [3] | [4]

OC[C@H]1O[C@@H](n2cnc3c(=S)nc[nH]c32)[C@H](O)[C@@H]1O
inactive: [1] | [2] | [3] | [4]

C[C@@H](CN1CC(=O)NC(=O)C1)N1CC(=O)NC(=O)C1
inactive: [1] | [2] | [3] | [4]

CC(O)CC(C)O (stereo not given)
inactive: [1] | [2] | [3] | [4]

CC(C)(C)CC(C)(C)N
inactive: [1] | [2] | [3] | [4]

CCOC(=O)[C@H](C)O
inactive: [1] | [2] | [3] | [4]

Cc1ncsc1CCO
inactive: [1] | [2] | [3] | [4]

Clc1ccc(Nc2nnc(Cc3ccncc3)c3ccccc23)cc1
inactive: [1] | [2] | [3] | [4]

CCCCCC1C(=O)CCC1CC(=O)OC (stereo not given)
inactive: [1] | [2] | [3] | [4]

CCCCCCCC/C=C\CCCCCCCC(=O)OC[C@@H](O)[C@H]1OC[C@H](O)[C@H]1O
inactive: [1] | [2] | [3] | [4]

C=C/C(C)=C/C/C=C(\C)CCC=C(C)C
inactive: [1] | [2] | [3] | [4]

CN(C)CCCN(C)CCCN(C)C
inactive: [1] | [2] | [3] | [4]

COC(=O)CC(C)CCC=C(C)C (stereo not given)
inactive: [1] | [2] | [3] | [4]

CCCCCCCN
inactive: [1] | [2] | [3] | [4]

COC[C@H](c1ccc(C(F)(F)F)cc1)N1CCN(C2(C)CCN(C(=O)c3c(C)ncnc3C)CC2)C[C@H]1C
inactive: [1] | [2] | [3] | [4]

CCCC(=O)OCCC(C)C
inactive: [1] | [2] | [3] | [4]

CC(C)(C)NC(=O)[C@H]1CC[C@H]2[C@@H]3CC[C@H]4NC(=O)C=C[C@]4(C)[C@H]3CC[C@]12C
inactive: [1] | [2] | [3] | [4]
